The campaign covered roughly 52,000 compounds. About 1,700 (3.3%) were called active. This excerpt belongs to a sample that is enriched for actives. Values without a mark were called inactive. Rule as the data show it: active = survival mostly below about 52% (no sharp cut-off); inactive = mostly above about 56%.
Tested on: Wild type
Test: growth inhibition of S. aureus wild type versus tarO mutant, primary screen, teichoic acid synthesis inhibitors, RN4220, OD600 (AID 463173)
Conditions: S. aureus RN4220 wild type/DeltatarO growth, OD600, 18 h, stronger effect = lower value, screened at 18.75 µg/mL (by protocol)

Q: With `CNC(=O)C1CCC(Cn2c(=O)c3sccc3n(CC(=O)NCc3ccc(F)cc3)c2=O)CC1` (stereo unspecified) as the compound, how does the survival read?
A: The survival was 45%.

Q: With `COc1cccc(Cn2cc(C(=O)c3ccccc3)c(=O)c3cc4c(cc32)OCO4)c1` as the compound, how does the survival read?
A: The survival was 84%.

Q: Which survival does the source give for `Cc1cc(C)cc(OCCn2c(C3CC(=O)N(c4ccccc4Cl)C3)nc3ccccc32)c1` (stereo unspecified) here?
A: Its survival is 97%.

Q: Which survival does the source give for `Cc1ccc(CCNC(=O)CCSCc2ccccc2Cl)cc1` here?
A: The survival was -3% (active).

Q: For `CCCn1cc(S(=O)(=O)c2ccc(CC)cc2)c(=O)c2cc(F)c(N(CC)CC)cc21`, which survival is on record?
A: Its survival is 68%.

Q: How did the survival turn out when `C/C=C/C(=O)Nc1ccc(Cl)c(Cl)c1` was run?
A: Its survival is 108%.

Q: For `CNC(=O)C1CCN(S(=O)(=O)c2ccccc2)CC1`, which survival is on record?
A: Its survival is 109%.

Q: `Cc1ccccc1CNC(=O)c1ccc(Cn2c(SCc3cccc(F)c3)nc3cccnc32)cc1` was tested. Which survival did it give?
A: Its survival is 70%.

Q: For `CCN(CC)Cc1cc(C(=O)O)oc1C(C)(C)C`, which survival is on record?
A: The survival was 106%.

Q: For `Cc1nc2ccc(S(=O)(=O)NC(C(=O)NCc3ccccc3Cl)C(C)C)cc2s1` (stereo unspecified), which survival is on record?
A: Its survival is 85%.

Q: For `CCN(c1ccccc1)S(=O)(=O)c1ccc(NC(=O)c2nc(S(C)(=O)=O)ncc2Cl)cc1`, which survival is on record?
A: The survival was 0% (active).

Q: For `CCc1ccccc1NC(=O)C(C)n1c(=O)cc(C)c2c(C)nn(-c3ccccc3)c21` (stereo unspecified), which survival is on record?
A: The survival was 72%.

Q: With `COc1ccc(Cl)cc1NC(=O)CSc1nc2ccccc2nc1N1CCCCC1` as the compound, how does the survival read?
A: The survival was -9% (active).

Q: `CCOc1ccc(Nc2cc(C(=O)NCc3ccccc3Cl)c3ccccc3n2)cc1` was tested. Which survival did it give?
A: The survival was 92%.

Q: `COc1cccc(NC(=O)CSc2nc3ccccc3nc2N2CCOCC2)c1` was tested. Which survival did it give?
A: The survival was 67%.

Q: Which survival does the source give for `COc1ccc(-c2cc(C(F)(F)F)nc(NCc3ccc(F)cc3)n2)cc1` here?
A: The survival was -5% (active).

Q: Which survival does the source give for `COC(=O)c1c(NC(=O)C(C)Oc2ccc(Cl)c(C)c2)sc(C)c1C` (stereo unspecified) here?
A: Its survival is 10% (active).

Q: How did the survival turn out when `O=C(Cn1c(=O)nc(-c2ccccc2)c2ccccc21)NCCCc1ccccc1` was run?
A: The survival was 60%.

Q: How did the survival turn out when `COCCCNC(=O)c1ccc(CSc2nc3cccnc3n2Cc2ccc(OC)cc2)cc1` was run?
A: The survival was 94%.

Q: How did the survival turn out when `Cc1ccc(C)c(NC(=O)CCn2nc(C)c3c(C)n(-c4ccccc4)nc3c2=O)c1` was run?
A: The survival was 10% (active).

Q: With `CCN(c1ccc(OC)cc1)S(=O)(=O)c1ccc2[nH]c(=O)ccc2c1` as the compound, how does the survival read?
A: The survival was 72%.

Q: With `Cc1cccc2nc(Cn3c(=O)n(-c4ccc(Cl)cc4)c(=O)c4c5c(sc43)CCC5)cc(=O)n12` as the compound, how does the survival read?
A: The survival was 121%.

Q: For `CCC(C)S(=O)(=O)c1oc(-c2cccs2)nc1S(=O)(=O)c1ccccc1` (stereo unspecified), which survival is on record?
A: Its survival is 16%.

Q: How did the survival turn out when `Cc1ccc(C)c(N2CCN(c3cc(C)nc4c(-c5ccc(Cl)cc5)c(C)nn34)CC2)c1` was run?
A: The survival was 96%.

Q: For `COc1ccc(-c2cc(OC(=O)c3cccc(Cl)c3)c3c(C)oc(C)c3c(=O)c2)cc1OC`, which survival is on record?
A: Its survival is 76%.

Q: Which survival does the source give for `Cc1ccc(CNC(=O)c2cc3c(s2)-c2ccccc2SC3)cc1` here?
A: Its survival is 120%.

Q: Which survival does the source give for `O=C(NCCc1ccccc1)c1ccc2c(c1)CCN2S(=O)(=O)c1ccc(Cl)cc1` here?
A: Its survival is 114%.

Q: `Cc1ccc(C)c(S(=O)(=O)NCC(c2ccc(N(C)C)cc2)N2CCOCC2)c1` (stereo unspecified) was tested. Which survival did it give?
A: Its survival is 73%.

Q: `CC(=O)N1SC(N)=NC1c1ccccc1` (stereo unspecified) was tested. Which survival did it give?
A: The survival was 111%.

Q: How did the survival turn out when `COc1ccc(C2c3c(-c4c(C)cc(C)cc4O)n[nH]c3C(=O)N2Cc2ccco2)cc1` (stereo unspecified) was run?
A: The survival was 15%.

Q: `CCOC(=O)c1cnc2ccc(OCC)cc2c1NCCc1ccc(OC)c(OC)c1` was tested. Which survival did it give?
A: Its survival is 133%.

Q: How did the survival turn out when `O=C(CCCSc1nc(-c2ccco2)cc(C(F)(F)F)n1)NCC1CCCO1` (stereo unspecified) was run?
A: The survival was 108%.

Q: How did the survival turn out when `CCOc1ccc(CCNC(=O)Cn2nc(C)c3c(C)n(-c4ccccc4)nc3c2=O)cc1OCC` was run?
A: Its survival is 19%.

Q: `COc1cccc(-n2ccnc2SCC(=O)Nc2c(C)cc(C)cc2C)c1` was tested. Which survival did it give?
A: Its survival is 113%.

Q: For `CCCCN(CC)CCNC(=O)c1cn(CCOC)c(=O)c2c1c1ccccc1n2C`, which survival is on record?
A: The survival was 89%.

Q: For `COc1ccc(-c2cn3nc(N4CCC(C(=O)Nc5ccc(Cl)cc5C)CC4)sc3n2)cc1`, which survival is on record?
A: Its survival is 78%.

Q: Which survival does the source give for `O=C(Cc1ccc(F)cc1)NC1CC(=O)N(c2ccccc2)C1` (stereo unspecified) here?
A: Its survival is 72%.

Q: Which survival does the source give for `Cc1ccc(-c2ccc(=O)n(CC(=O)NCCc3ccc(Cl)cc3)n2)cc1` here?
A: The survival was 73%.

Q: `Cc1ccc(CCNC(=O)c2cc3c(s2)-c2ccccc2OC3)cc1` was tested. Which survival did it give?
A: Its survival is 95%.

Q: With `CCc1ccc(N2C(=O)C3C4CCCC4=C4CCCC4C3C2=O)cc1` (stereo unspecified) as the compound, how does the survival read?
A: Its survival is 116%.

Q: `Cn1c(SCc2ccc(Br)cc2)nc2c([nH]c3ccccc32)c1=O` was tested. Which survival did it give?
A: Its survival is 131%.

Q: Which survival does the source give for `CN(Cc1ccccc1)S(=O)(=O)c1ccc(F)c(C(=O)Nc2cc(Cl)cc(Cl)c2)c1` here?
A: The survival was 76%.

Q: `O=C(Cc1cccs1)NC1CC(=O)N(c2ccccc2)C1` (stereo unspecified) was tested. Which survival did it give?
A: The survival was 78%.

Q: Which survival does the source give for `Cc1ccc(C)c(NC(=O)CN2C(=O)C(C)(C)c3ccccc32)c1` here?
A: Its survival is 76%.

Q: For `CCCCN1C(=O)c2[nH]nc(-c3ccccc3O)c2C1c1cc(Br)c(O)c(OC)c1` (stereo unspecified), which survival is on record?
A: The survival was 10% (active).

Q: Which survival does the source give for `CC(C)c1ccc(NS(=O)(=O)c2ccc3[nH]cc(C(=O)NC4CCCC4)c(=O)c3c2)cc1` here?
A: Its survival is 7% (active).

Q: `O=C(CSc1nnc(-c2ccccc2Br)n1-c1ccccc1)c1ccc(F)cc1` was tested. Which survival did it give?
A: Its survival is 4% (active).

Q: Which survival does the source give for `Cn1cccc1-c1cc2n(n1)CCC(=O)N2CC(=O)Nc1ccc(F)cc1Cl` here?
A: Its survival is 63%.

Q: How did the survival turn out when `Oc1cccc2c1NCCC2` was run?
A: The survival was 113%.

Q: How did the survival turn out when `Brc1ccc(-c2nc(N3CCN(c4ccccc4)CC3)c3ccccc3n2)cc1` was run?
A: Its survival is 127%.

Q: For `COc1ccc(-c2cc(C(F)(F)F)nc(NCc3ccccc3)n2)cc1`, which survival is on record?
A: Its survival is -5% (active).

Q: How did the survival turn out when `CC(=O)c1ccc(NC(=O)CCn2nc(C)c(S(=O)(=O)N3CCC(C)CC3)c2C)cc1` was run?
A: Its survival is -6% (active).

Q: With `COc1cccc(-n2c(=O)c3cc(OC)c(OC)cc3n(CC(=O)Nc3ccc(F)cc3)c2=O)c1` as the compound, how does the survival read?
A: Its survival is 73%.

Q: How did the survival turn out when `Cc1cccc(Cn2c(CN3CCC(C(=O)NCCc4ccccc4)CC3)cc3ccccc32)c1` was run?
A: Its survival is 128%.

Q: Which survival does the source give for `COc1cccc(N2CCN(C(=O)c3cnc4c(C)cccn4c3=O)CC2)c1` here?
A: Its survival is 91%.

Q: With `CCOc1ccc(Nc2nn(-c3ccc(OC(F)(F)F)cc3)nc2C(C)=O)cc1` as the compound, how does the survival read?
A: Its survival is 123%.

Reference: PubChem BioAssay AID463173 (ICCB-Longwood Screening Facility, Harvard Medical School, 2010)
